Experimental findings from ChEMBL document CHEMBL1157539, “Thousands of chemical starting points for antimalarial lead identification” (Nature, 2010) are described below.

The term Inhibition denotes the change of the read-out against control, counted positive when it falls. Read a low Inhibition as a response near the control.

This assay deals with Plasmodium falciparum. Nature of the assay: GSK_TCMDC: Inhibition of Plasmodium falciparum 3D7 in whole red blood cells, using parasite LDH activity as an index of growth. Test compounds present at 2uM. The class given is functional.
Take `COc1cccc(-c2nc3c(N4CCN(c5ccncc5)CC4)cccc3n2CC2CCCCCN2)n1.O=C(O)C(F)(F)F` (stereo not drawn): the Inhibition was found to be 91%.

`O=C(NCCCCN1CCC(c2ccc3c(c2OCc2ccccn2)CCCC3)CC1)c1ccc(NC(=O)c2ccc(Cl)cc2)cc1` returned an Inhibition of 100%. The result for `Cc1cc(N[C@@H](CC(C)C)C(=O)NC2CCCC2)nc(NCC2CCCCC2)n1.O=C(O)C(F)(F)F` reads 100%. `N=C(Nc1cccc(Cc2ccccc2)n1)Nc1ncccn1` showed an Inhibition of 90%. Under `CCCNCc1ccc(-c2ccc(CN(Cc3ccc4c(c3)OCO4)C(=O)Cc3cccnc3)cc2)nc1.O=C(O)C(F)(F)F` stands 94%. Consider `CS(=O)(=O)c1ccc(CNCc2ccc(-c3ccc(-c4nc5cc(C(F)(F)F)ccc5[nH]4)cc3)cc2)cc1.O=C(O)C(F)(F)F`, for which the Inhibition turned out to be 100%. Under `O=C1SC(S)=NC1=CNCCCCCCO` stands 91%; under `CCN(CC)c1nc(Nc2cc(C)ccc2C)nc(Nc2ccccc2O)n1`, 100%. Take `CCOC(=O)c1ccc(NC(=O)N[C@@H](Cc2ccccc2)C(=O)NC2CCN(Cc3ccc(OCCCN(C)C)cc3)C2)cc1` (stereo partly drawn): the Inhibition came to 91%. Under `Cc1cc(C(=O)NC2CCN(CC3(c4ccccc4)CCCCC3)CC2)on1` stands 97%; under `CN(C)CCCN1CCN(C(=O)c2cccc(-c3noc(C(F)(F)F)n3)c2)CC1`, 92%. In turn, `O=C(Nc1cccc(CN2CCCN(Cc3cccc(Cl)c3)CC2)c1)c1ccc(Cl)c(Cl)c1.O=C(O)C(F)(F)F` registered an Inhibition of 89%. As to `Cc1cc(-c2cccc3c(NC(=O)N4CCc5cc6nccc(N7CCN8CCC[C@H]8C7)c6cc54)cccc23)cc(C)n1.Cl`, the Inhibition is 100%.
